D2 ag-1 = agonists of human D2 dopamine receptor (beta-arrestin); DiscoveRx PathHunter D2 beta-arrestin, luminescence, 90 min; 100% = 57 uM dopamine signal; activation, % (test concentration not listed); actives 0.084% (n = 360,000); AID 624465; in the data active means activation above about 40%; inconclusive means between about 15% and that limit
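DiscoveRx PathHunter D2 beta-arrestin cells (2,100/well) attached overnight, then compound-stimulated 90 min at 37 C in HBSS/10 mM HEPES/0.1% Tween-20 buffer; beta-galactosidase complementation read by luminescence after 1 h at ambient temperature. Dopamine 57 uM final (EC100) as control.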
D2 PAM-1 = positive allosteric modulators of human D2 dopamine receptor | AID 624464 | P14416 | actives 0.23% (n = 360,000) | DiscoveRx D2 beta-arrestin cells, luminescence, 90 min; 100% = 57 uM dopamine signal | potentiation, % (test concentration not listed); in the data active means potentiation above about 50%; inconclusive means mostly about 30% to 49%
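PathHunter beta-arrestin assay in DiscoveRx D2 cells. Compounds were added with an EC20 of dopamine (50 nM final) for 90 min at 37 deg C. Luminescence was read 1 h after detection reagent, with 57 uM dopamine as the EC100 control.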
D2 PAM-2 = D2 dopamine receptor (human) potentiation. HEK293 T-REx D2, calcium flux, EC20 dopamine potentiation. potentiation, % at 10 µM. actives 0.34% (n = 340,000);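 active means potentiation over 3 SD above the plate norm, cut at about 30% in these data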; further: 0% is about no effect
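Cells plated with tetracycline inducer and held overnight at 30 C; calcium dye loaded 30–90 min at room temperature; baseline taken, compound added and read 180 s; EC20 dopamine then added and read 180 s.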
Apoferritin bind = candidate novel general anesthetic via apoferritin binding; P02791; Potency, µM (highest dose often 77.5 µM), without a hit: at the highest dose activity change, negative = displacement, most hits filed as inhibitors; apoferritin/1-aminoanthracene competitive binding, fluorescence; AID 485281; actives 0.074% (n = 350,000); further: potency means the concentration at half of the fitted maximal effect; on the % scale 0 is the no-effect control and ±100 the full control effect; nearly all actives have a fitted effect of over 20% in size
Target sequence (P02791 2-175 limits assumed): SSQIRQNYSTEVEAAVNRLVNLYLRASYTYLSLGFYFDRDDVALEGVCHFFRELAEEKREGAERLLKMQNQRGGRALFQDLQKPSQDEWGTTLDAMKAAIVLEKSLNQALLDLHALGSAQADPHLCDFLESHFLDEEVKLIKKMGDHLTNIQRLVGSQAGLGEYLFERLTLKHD
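Horse-spleen apoferritin (10 uM) in 50% saturated 1-aminoanthracene in PBS was incubated 10 min at room temperature with compound. Fluorescence (ex 380, em 535 nm) was normalized to free and bound 1-AMA, with concentration-response fitted by a four-parameter Hill equation.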
D2 ag-2 = activates the human D2 dopamine receptor; P14416; activation, % at 2 µM; AID 485358; HEK293 T-REx D2 cells, calcium flux agonist mode; actives 0.53% (n = 340,000);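 active means activation over 3 SD above normal in the single-dose calcium agonist read, cut at about 30% in these data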; further: 0% is about no effect
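Tetracycline-induced HEK293 T-REx cells with force-coupled D2 receptor, plated overnight at 30 C, loaded with no-wash calcium dye. After a 10 s baseline, compound was pin-added and calcium flux read kinetically for 180 s; calcium rises flagged agonists.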
D2 antagonist = antagonizes the human D2 dopamine receptor; P14416; HEK293 TREx D2 cells, calcium flux, dopamine EC80; inhibition, % at 10 µM; actives 2% (n = 340,000); in the data active means inhibition above about 30%; inactive means below that, where a call was filed; further: 0% is about no effect
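Calcium mobilization kinetics were recorded at 1 s intervals in tetracycline-induced HEK293 T-REx D2 cells, first for 180 s after compound addition and then 180 s after EC80 dopamine.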
D3 ag = D3 receptor agonism confirmed, beta-arrestin readout | DiscoveRx D3 beta-arrestin cells, luminescence, 90 min | Potency, µM (titrated, usually from 76.9 µM), without a hit: at the highest dose activation, usual class: activators | shares compounds with D2 ag-2 | AID 720506 | actives 4% (n = 2,300);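 further: potency means the concentration at half of the fitted maximal effect; 100% = dopamine control response; nearly all actives have a fitted effect of over 70% in size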
Target sequence (P35462 whole entry, looked up): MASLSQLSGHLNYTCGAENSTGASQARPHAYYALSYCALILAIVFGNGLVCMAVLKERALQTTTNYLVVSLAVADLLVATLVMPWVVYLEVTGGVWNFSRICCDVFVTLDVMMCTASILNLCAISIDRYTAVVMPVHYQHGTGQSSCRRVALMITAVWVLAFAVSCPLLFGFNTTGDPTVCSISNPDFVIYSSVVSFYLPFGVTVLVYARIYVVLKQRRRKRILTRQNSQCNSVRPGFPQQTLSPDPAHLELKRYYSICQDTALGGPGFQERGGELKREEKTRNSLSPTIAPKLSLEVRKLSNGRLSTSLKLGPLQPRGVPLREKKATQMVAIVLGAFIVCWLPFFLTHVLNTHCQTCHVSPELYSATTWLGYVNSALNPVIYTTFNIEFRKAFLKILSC
D2 ag-3 = activates human D2 dopamine receptor in D3 counterscreen; Potency, µM (titrated, usually from 76.9 µM), for inactives: top-dose activation, hits mostly activators; actives 5.9% (n = 2,300); DiscoveRx PathHunter D2 beta-arrestin, luminescence, 90 min; response scale: percent relative to full dopamine signal; AID 720507; shares compounds with D2 ag-2; further: potency means the concentration at half of the fitted maximal effect; % of control where 0% means no effect; nearly all actives have a fitted effect of over 70% in size
Starred values were filed as active, the others as inactive; ? = inconclusive; nt = no result shown. Only some compounds are listed: those with a hit (about 2.5% of all), similar ones and a draw of the others. Unless noted, the call rests on the fitted dose curve; in most records, active means well fitted curve in the direction sought with a large enough effect; inconclusive means small, poorly fitted or top-dose-only effect, or another doubt; inactive means no such curve, though single readings can be large; an effect the other way counts as inactive or inconclusive.

SMILES	D2 ag-1	D2 PAM-1	D2 PAM-2	Apoferritin bind	D2 ag-2	D2 antagonist	D3 ag	D2 ag-3
CCOC(=O)CNC(c1ccccc1)c1cc(Br)ccc1NC(=O)c1cccc(Cl)c1 (stereo unspecified)	nt	nt	-8	1%	0	nt	nt	nt
CC1(C)OC(=O)C=C[C@]2(C)[C@H]3CC[C@@]4(C)[C@H](C(=O)O)OC(=O)[C@H]5O[C@]54[C@]3(C)C(=O)C[C@@H]12	-2	-9	16	nt	0	11	-5%	-4%
COc1cccc(CN2CCC(C(=O)N3CCN(c4ccccc4F)CC3)CC2)c1	2	-10	-8	4%	26	1	3%	16%
O=C(N(Cc1ccccc1)c1ccccn1)C12CC3CC(CC(C3)C1)C2	8	-2	-7	-12%	4	-4	nt	nt
CN(Cc1ccccc1)CC(O)COc1ccc(CNCCOc2cccnc2)cc1 (stereo unspecified)	?	-2	-12	-8%	56*	83*	1.4µM*	24%
O=C(Nc1ccc(O)c(-c2nc3ccccc3o2)c1)C1(c2ccc(Cl)cc2)CCCC1	2	11	5	63%	-2	-9	nt	nt
OC(COC(c1ccc(Cl)cc1)c1ccc(Cl)cc1)CN1CCN(c2ccccn2)CC1 (stereo unspecified)	-1	-17	-20	-9%	42*	-4	-7%	6%
Cc1ccc(C(=O)NCCCc2ccccc2)c(Cl)c1	5	-7	-3	?	0	-3	nt	nt
Cn1c(CCN2CCN(c3ccccn3)CC2)nc2cc(NC(=O)COc3ccccc3)ccc21	6	2	1	-7%	-1	47*	?	?
COc1ccc(S(=O)(=O)n2nc(-c3cc(OC)c(OC)c(OC)c3)cc2N)cc1OC	-2	-1	3	-9%	0	1	nt	nt
COc1ccc(-c2c(-c3cc(OC)cc(OC)c3)n(C)c3ccc(-c4cccc5[nH]ccc45)cc23)cc1	-2	-1	16	nt	0	2	0%	3%
Cc1ccc(SCCNC(=S)Nc2ccc(C)cc2C)cc1	-2	1	-15	-13%	27	2	-10%	-2%
CC1(C)N([O-])c2cc([N+](=O)[O-])ccc2[N+]1=O	?	19	13	-12%	0	1	nt	nt
CN(CC(=O)NCCN1CCN(c2ccccc2)CC1)S(=O)(=O)c1ccc2c(c1)CCC(=O)N2	1	-6	-22	-5%	82*	75*	?	?
O=C(NCC(c1ccco1)N1CCN(c2ccccc2)CC1)C(=O)NC1CC1 (stereo unspecified)	13	?	1	nt	13	20	?	?
CCOC(=O)N1CCC(Nc2c(OCC)c(=O)c2=O)CC1	-3	-1	-16	-1%	0	-9	nt	nt
COC(=O)C1CCN(CC(=O)Nc2ccc(C(=O)Nc3ccccc3OC)cc2)CC1	?	0	-26	nt	62*	28	21%	?
CC(C)C(CC(=O)N1CCCCC1)C1CCOC(C)(C)C1 (stereo unspecified)	0	-5	10	11%	0	6	nt	nt
CCOC(=O)C1CCN(Cc2cnc(NC(=O)OC)s2)CC1	8	-21	-13	-6%	60*	18	-2%	8%
CCC(=O)N1CCc2cc(S(=O)(=O)CCC(=O)Nc3nc(C)cs3)ccc21	11	-8	-20	-6%	64*	10	11%	11%
O=C(CCN1CCN(c2ccccc2F)CC1)Nc1cccc(F)c1	-4	-5	-24	-10%	81*	80*	?	?
Cc1nn(-c2ccccc2)c(Cl)c1C(=O)NNC(=O)c1ccncc1	-1	9	4	nt	0	7	-8%	-4%
COCC1CCCN(C(=O)c2ccc3oc(CCCc4ccccc4)nc3c2)C1 (stereo unspecified)	-3	-1	-7	-22%	-2	17	nt	nt
COC(=O)c1ccc(Cl)cc1NC(=O)Nc1nnc(N2CCCC2)s1	nt	nt	-2	-5%	2	nt	nt	nt
CC(C)N(Cc1ccccc1)C(=O)CN1C(=O)c2ccccc2C1=O	-1	-3	-8	-20%	0	-3	nt	nt
SMILES	D2 ag-1	D2 PAM-1	D2 PAM-2	Apoferritin bind	D2 ag-2	D2 antagonist	D3 ag	D2 ag-3
CCOC(=O)C1CCN(Cc2cccc(OCc3ccccc3)c2)CC1	48*	22	-21	-12%	74*	86*	14%	?
CN1CCCN(C(=O)CNC(=O)Cc2ccccc2)CC1	-1	-11	9	6%	1	2	nt	nt
O=C(CN1C(=O)COc2ccccc21)NCCCN1CCN(c2ccccc2F)CC1	14	-32	-18	2%	56*	78*	2%	20%
Cc1ccccc1C(=O)NCC(=O)NNC(=O)CCN1CCN(c2ccccc2)CC1	14	-22	-19	-3%	82*	72*	?	?
O=C(N1CCN(c2ccccc2)CC1)C(F)(F)C(F)(F)F	0	0	-15	8%	23	2	-12%	7%
COc1ccccc1N1CCN(C(CNS(=O)(=O)c2ccccc2)c2ccccc2)CC1 (stereo unspecified)	-1	-33	-15	-5%	7	20	-7%	-1%
N#C/C(=C/c1ccc(N2CCOCC2)o1)c1nc2ccccc2[nH]1	1	-13	3	36%	25	-16	?	3%
Cc1ccc(S(=O)(=O)CCC(=O)Nc2cccc(S(=O)(=O)N3CCCCCC3)c2)cc1	-7	0	-7	nt	-1	6	8%	11%
Cc1cc(Cn2nc(-c3ccccc3C)cc2C(=O)O)on1	-2	-8	-6	nt	-1	-1	-8%	-3%
COc1ccccc1/C=C/CN1CCN(c2ccccc2)CC1	12	7	-26	-11%	77*	77*	4%	?
CC(=O)NCCC(=O)Nc1cc(S(=O)(=O)N2CCCCC2)ccc1N1CCN(C)CC1	-2	-11	-2	nt	1	-2	nt	nt
CCOc1ccc(/C=N/NC(=O)c2cc(-c3ccccc3)nc3ccccc23)cc1O	-5	-9	nt	1%	nt	nt	1%	7%
